Measured values as given in ChEMBL document CHEMBL1961873, “Compounds: GSK PKIS; Assays: Nanosyn kinase panel” (2012).

Each compound was assayed on Mast/stem cell growth factor receptor Kit (Homo sapiens), P10721 [T670I]. Settings: at 1 µM.
Sequence of Mast/stem cell growth factor receptor Kit (Homo sapiens), P10721 [T670I] (P10721 whole entry T670I): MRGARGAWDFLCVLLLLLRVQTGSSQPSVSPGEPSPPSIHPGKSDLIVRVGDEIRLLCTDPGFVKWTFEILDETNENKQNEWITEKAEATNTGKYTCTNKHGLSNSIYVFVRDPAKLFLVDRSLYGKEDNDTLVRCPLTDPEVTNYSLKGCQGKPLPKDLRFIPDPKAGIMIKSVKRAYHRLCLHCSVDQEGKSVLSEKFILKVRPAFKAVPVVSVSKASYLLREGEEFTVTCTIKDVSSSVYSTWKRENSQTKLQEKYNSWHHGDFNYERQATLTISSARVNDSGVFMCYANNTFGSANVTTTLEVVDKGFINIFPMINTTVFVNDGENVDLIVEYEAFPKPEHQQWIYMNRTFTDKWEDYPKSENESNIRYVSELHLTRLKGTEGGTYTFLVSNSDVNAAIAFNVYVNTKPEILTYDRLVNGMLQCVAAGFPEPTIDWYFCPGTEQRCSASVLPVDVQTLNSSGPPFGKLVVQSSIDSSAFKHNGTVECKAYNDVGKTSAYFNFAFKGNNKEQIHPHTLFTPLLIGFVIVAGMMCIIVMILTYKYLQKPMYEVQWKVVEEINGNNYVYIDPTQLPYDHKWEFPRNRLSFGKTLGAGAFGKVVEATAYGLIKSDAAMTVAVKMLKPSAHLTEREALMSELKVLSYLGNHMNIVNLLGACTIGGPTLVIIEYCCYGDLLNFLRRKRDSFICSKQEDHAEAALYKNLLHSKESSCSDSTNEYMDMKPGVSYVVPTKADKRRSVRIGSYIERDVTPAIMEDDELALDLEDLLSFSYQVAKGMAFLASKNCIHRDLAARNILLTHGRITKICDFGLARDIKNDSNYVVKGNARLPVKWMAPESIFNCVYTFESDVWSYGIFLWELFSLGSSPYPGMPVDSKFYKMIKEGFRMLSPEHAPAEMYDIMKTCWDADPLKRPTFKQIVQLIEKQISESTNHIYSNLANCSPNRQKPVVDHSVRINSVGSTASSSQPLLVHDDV

SMILES | inhibition
CN1CCC(C(=O)Nc2n[nH]c3nnc(-c4ccccc4)cc23)CC1 | 5.4%
COc1cc2ncn(-c3cc(OCc4ccccc4C(F)(F)F)c(C(N)=O)s3)c2cc1OC | 9.7%
CCn1c(-c2nonc2N)nc2ccncc21 | 3.05%
COc1cc2ncn(-c3cc(OCc4ccccc4Cl)c(C(N)=O)s3)c2cc1OC | 8.11%
CC1=C(C(=O)Nc2ccc3[nH]ncc3c2)C(c2ccc(Cl)c(Cl)c2)CC(=O)N1 (configuration not stated) | 1.52%
CS(=O)(=O)CCN(CC#N)Cc1ccc(-c2ccc3ncnc(Nc4ccc(OCc5cccc(F)c5)c(Cl)c4)c3c2)o1 | 0.88%
Nc1ncnc2occ(-c3ccc(NC(=O)Nc4cccc(C(F)(F)F)c4)cc3)c12 | 83.9%
O=C1NC(=O)C(N2CCc3ccccc32)=C1c1ccc(Cl)cc1 | 3.85%
O=C1NC(=O)C(c2ccc(Cl)cc2)=C1Nc1ccc(Cl)c(C(=O)O)c1 | -1.49%
NC(=O)c1cccc(Nc2nccc(Nc3cccc4[nH]ncc34)n2)c1 | 4.51%
CNC(=O)c1cncc(/C=C/c2c(Cl)cccc2Cl)c1 | 0.46%
COc1ccc(-c2coc3ncnc(N)c23)cc1 | 1.89%
Cc1nn(C)c2cc(N(C)c3ccnc(Nc4cccc(S(N)(=O)=O)c4)n3)ccc12 | 38.2%
O=C1NC(=O)C(c2cccc(Cl)c2)=C1Nc1ccc(O)c(Cl)c1 | -2.14%
O=C1Nc2ccc(C(=O)c3ccco3)cc2C1=Cc1cc(Cl)c(O)c(Cl)c1 | 21.1%
NS(=O)(=O)c1ccc(N/N=C2\C(=O)Nc3ccc(C(=O)NCCc4c[nH]cn4)cc32)cc1 | 4%
Nc1nc(-c2ccc3c(c2)C(=Cc2cc(Br)c(O)c(Br)c2)C(=O)N3)cs1 | -1.52%

SMILES | inhibition
O=C(Nc1n[nH]c2nc(-c3ccco3)c(Br)cc12)C1CC1 | 1.3%
Cn1cc(C=C2C(=O)Nc3cccnc32)c2ccccc21 | 19.8%
CC1=C(C(=O)Nc2ccc3[nH]ncc3c2)C(c2ccc(F)cc2)NC(=O)N1 (configuration not stated) | 0.34%
CCn1c(-c2nonc2N)nc2c(N3CCCC3)nccc21 | -1.43%
COc1cc2c(cc1Nc1nc(N3CCc4ccccc43)c3cc[nH]c3n1)N(C(=O)CN(C)C)CC2 | 4.61%
Cc1cccc(-c2n[nH]cc2-c2ccc3ncccc3n2)n1 | -0.51%
CCc1cccc(NC(=O)Nc2ccc(Oc3ccc4nc(NC(=O)OC)[nH]c4c3)cc2)c1 | 69.8%
COc1ccc(-c2nn3ncccc3c2-c2ccnc(Nc3ccc(Cl)c(C(F)(F)F)c3)n2)cc1 | 1.14%
Nc1ncnc2occ(-c3ccc(NC(=O)Nc4cc(C(F)(F)F)cc(C(F)(F)F)c4)cc3)c12 | 88.4%
CCn1c(-c2nonc2N)nc2cncc(C(=O)N3CC[C@H](N)C3)c21 | 3.02%
COC(=O)Nc1nc2cc(Oc3ccc(NC(=O)Nc4cccc(C(=O)O)c4)cc3)ccc2[nH]1 | 2.75%
[O-][S+]1CCN(Cc2ccc(-c3ccc4ncnc(Nc5ccc(OCc6ccccc6)c(F)c5)c4c3)o2)CC1 | 1.07%
COc1cc(C=NNc2ncnc3c2cnn3-c2ccccc2)ccc1O | 37.6%
NCc1ccc(-c2nc(-c3ccc(Cl)c(O)c3)c(-c3ccncc3)[nH]2)cc1 | 0.77%
Cc1nnc(-c2ccc(C)c(-c3ccc(C(=O)Nc4cccc(C#N)c4)cc3)c2)o1 | 1.69%
CCn1c(-c2nonc2N)nc2c(C#CC(C)(C)O)nc(OC[C@@H](N)c3ccccc3)cc21 | -0.45%

What follows are compounds tested on Mast/stem cell growth factor receptor Kit (Homo sapiens), P10721 [V560G]. Settings: at 0.1 µM.
Sequence of Mast/stem cell growth factor receptor Kit (Homo sapiens), P10721 [V560G] (P10721 whole entry V560G): as the sequence (P10721 whole entry T670I) above, with V560G, I670T counted along it

SMILES | inhibition
CN1CCC(C(=O)Nc2n[nH]c3nnc(-c4ccccc4)cc23)CC1 | -3.89%
COc1cc2ncn(-c3cc(OCc4ccccc4C(F)(F)F)c(C(N)=O)s3)c2cc1OC | -1.78%
CCn1c(-c2nonc2N)nc2ccncc21 | -0.14%
COc1cc2ncn(-c3cc(OCc4ccccc4Cl)c(C(N)=O)s3)c2cc1OC | 2.29%
CC1=C(C(=O)Nc2ccc3[nH]ncc3c2)C(c2ccc(Cl)c(Cl)c2)CC(=O)N1 (configuration not stated) | 2.42%
CS(=O)(=O)CCN(CC#N)Cc1ccc(-c2ccc3ncnc(Nc4ccc(OCc5cccc(F)c5)c(Cl)c4)c3c2)o1 | -0.55%
Nc1ncnc2occ(-c3ccc(NC(=O)Nc4cccc(C(F)(F)F)c4)cc3)c12 | 104%
NC(=O)c1ccc(-c2nc(-c3ccccn3)c(-c3ccc4c(c3)OCO4)[nH]2)cc1 | 1.28%
O=C1NC(=O)C(N2CCc3ccccc32)=C1c1ccc(Cl)cc1 | 7%
O=C1NC(=O)C(c2ccc(Cl)cc2)=C1Nc1ccc(Cl)c(C(=O)O)c1 | 2.75%
NC(=O)c1cccc(Nc2nccc(Nc3cccc4[nH]ncc34)n2)c1 | 5.52%
CNC(=O)c1cncc(/C=C/c2c(Cl)cccc2Cl)c1 | -1.49%
COc1ccc(-c2coc3ncnc(N)c23)cc1 | 2.72%
Cc1nn(C)c2cc(N(C)c3ccnc(Nc4cccc(S(N)(=O)=O)c4)n3)ccc12 | 4.37%
O=C1NC(=O)C(c2cccc(Cl)c2)=C1Nc1ccc(O)c(Cl)c1 | -1.77%
O=C1Nc2ccc(C(=O)c3ccco3)cc2C1=Cc1cc(Cl)c(O)c(Cl)c1 | 3.94%
NS(=O)(=O)c1ccc(N/N=C2\C(=O)Nc3ccc(C(=O)NCCc4c[nH]cn4)cc32)cc1 | -1.9%

SMILES | inhibition
Nc1nc(-c2ccc3c(c2)C(=Cc2cc(Br)c(O)c(Br)c2)C(=O)N3)cs1 | 3.52%
O=C(Nc1n[nH]c2nc(-c3ccco3)c(Br)cc12)C1CC1 | 1.23%
Cn1cc(C=C2C(=O)Nc3cccnc32)c2ccccc21 | -1.28%
CC1=C(C(=O)Nc2ccc3[nH]ncc3c2)C(c2ccc(F)cc2)NC(=O)N1 (configuration not stated) | -1.67%
CCn1c(-c2nonc2N)nc2c(N3CCCC3)nccc21 | -0.78%
COc1cc2c(cc1Nc1nc(N3CCc4ccccc43)c3cc[nH]c3n1)N(C(=O)CN(C)C)CC2 | 0.64%
Cc1cccc(-c2n[nH]cc2-c2ccc3ncccc3n2)n1 | 3.48%
CCc1cccc(NC(=O)Nc2ccc(Oc3ccc4nc(NC(=O)OC)[nH]c4c3)cc2)c1 | 65.6%
COc1ccc(-c2nn3ncccc3c2-c2ccnc(Nc3ccc(Cl)c(C(F)(F)F)c3)n2)cc1 | 0.89%
Nc1ncnc2occ(-c3ccc(NC(=O)Nc4cc(C(F)(F)F)cc(C(F)(F)F)c4)cc3)c12 | 33.8%
CCn1c(-c2nonc2N)nc2cncc(C(=O)N3CC[C@H](N)C3)c21 | 2.5%
COC(=O)Nc1nc2cc(Oc3ccc(NC(=O)Nc4cccc(C(=O)O)c4)cc3)ccc2[nH]1 | 5.8%
[O-][S+]1CCN(Cc2ccc(-c3ccc4ncnc(Nc5ccc(OCc6ccccc6)c(F)c5)c4c3)o2)CC1 | -2.07%
COc1cc(C=NNc2ncnc3c2cnn3-c2ccccc2)ccc1O | 8.24%
NCc1ccc(-c2nc(-c3ccc(Cl)c(O)c3)c(-c3ccncc3)[nH]2)cc1 | 1.37%
Cc1nnc(-c2ccc(C)c(-c3ccc(C(=O)Nc4cccc(C#N)c4)cc3)c2)o1 | 0.81%
CCn1c(-c2nonc2N)nc2c(C#CC(C)(C)O)nc(OC[C@@H](N)c3ccccc3)cc21 | 2.19%
